Hits are enriched below; roughly 4% of the tested compounds scored in any of these assays.
Mdm2 MdmX PPI: human Mdm2/MdmX binding inhibition; 330,000 compounds, 3% hits; AID 485346; SaOS-2 split-luciferase Mdm2/MdmX complementation, luminescence; inhibition, % at 8 µM;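 active means inhibition of at least 50% at 8 µM in the primary screen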
PAX8 inh HTS: lowers PAX8-driven luciferase in RMG-I cells; RMG-I TPO-luciferase reporter, SteadyGlo, 24 h; inhibition, % at 12.6 µM; 360,000 compounds, 1.2% hits; AID 652154;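 active means mean replicate inhibition at least 60% with every replicate also reaching 60%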;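 further: luciferase light reporting Pax8 driven TPO promoter activity; plate controls were median of neutral control wells for no effect and mitoxantrone controls for full effect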
Shn3 inh set2: Schnurri-3 reporter inhibition in Clone20 osteoblasts | 360,000 compounds, 0.52% hits | inhibition, % at 12.5 µM | Clone20 osteoblast Shn3 3'UTR firefly luciferase, 24 h | AID 588674;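 active means mean inhibition of at least 75% with every replicate also reaching 75%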;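 further: 0% = median of neutral control wells and 100% = pilot-screen positive control compound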
CSC inhib: blocks cancer stem cells | AID 2717 | inhibition, % at 7.5 µM | 300,000 compounds, 1.1% hits | cancer stem cell-like cells viability, luminescence; in the data active means inhibition above about 75%; tested in HMLE shEcad cells
Gli-Sufu block: Gli-Sufu pathway antagonism; Sufu-KO-LIGHT fibroblasts, Gli luciferase reporter luminescence; AID 588413; inhibition, % at 5 µM; 340,000 compounds, 0.74% hits;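 active means inhibition above about 55%, limit read from the data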;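 further: 0% = DMSO-treated cells and 100% = wells with medium but no cells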
Beta apoptosis: beta cell apoptosis inhibition. INS-1E cytokine-induced death, ATP luminescence, 48 h; percent of positive-control rescue, neutral wells zero. 300,000 compounds, 0.8% hits. AID 435005. protection from apoptosis, % (concentration not given with the values);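 active means Every replicate reaches about 75%, or at least half do and their mean reaches it too, limit read from the data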;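 further: 0% = cytokine-treated negative control wells and 100% = positive control rescue; higher means more ATP so stronger rescue from cytokine killing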
* = called active by the depositor; u = inconclusive; x = no result given.

SMILES | Mdm2 MdmX PPI | PAX8 inh HTS | Shn3 inh set2 | CSC inhib | Gli-Sufu block | Beta apoptosis
Cc1ccc(OCCCN2C(=O)C(=O)c3cccc(C)c32)cc1 | 20 | x | -10 | -10 | -1 | -3
CN(C)CCCNC(=O)C[C@H]1CC[C@@H](NC(=O)Cc2cccnc2)[C@@H](CO)O1 | x | -2 | x | x | x | x
COc1ccc(NC(=O)N(C)C[C@H]2Oc3c(NS(=O)(=O)c4ccccc4)cccc3C(=O)N([C@H](C)CO)C[C@H]2C)cc1 | x | -6 | x | x | x | x
C[C@@H]1CN([C@@H](C)CO)C(=O)c2cc(NC(=O)Nc3ccccc3)ccc2O[C@@H](C)CCCCO[C@H]1CN(C)Cc1ccc(C(F)(F)F)cc1 | x | 72* | x | x | x | x
COc1ccc(C(=O)OCC(=O)c2c[nH]c3ccccc23)c(OC)c1 | -82 | -89 | -43 | 4 | -44 | -7
Cc1cccc(Nc2nc(N)c([N+](=O)[O-])c(N3CC(C)CC(C)C3)n2)c1 (stereo not drawn) | 25 | 71* | 10 | 105* | 4 | u
C[C@@H]1CN([C@H](C)CO)C(=O)c2cc(NS(=O)(=O)c3ccc(F)cc3)ccc2O[C@@H](C)CCCCO[C@@H]1CN(C)CC1CCCCC1 | x | 101* | x | x | x | x
C[C@@H]1CN([C@@H](C)CO)C(=O)c2cc(NS(=O)(=O)c3ccc(Cl)cc3)ccc2O[C@H]1CN(C)C(=O)Nc1ccc(F)cc1 | x | -7 | x | x | x | x
Cc1ccc(S(=O)(=O)Nc2ccc3c(c2)C(=O)N([C@H](C)CO)C[C@H](C)[C@@H](CN(C)C(=O)NC(C)C)OCCCC[C@H](C)O3)cc1 | x | 3 | x | x | x | x
Cc1ccc(NC(=O)c2c([N+](=O)[O-])c(C(C)(C)C)nn2C)c(C)c1 | 13 | 128* | -8 | -4 | 5 | 13
CS(=O)(=O)c1nc(-c2ccc(F)cc2)cc(C(F)(F)F)n1 | x | 40 | 89* | x | -2 | x
C[C@@H]1CN([C@@H](C)CO)C(=O)CCCn2nncc2CO[C@H]1CN(C)Cc1ccc(Oc2ccccc2)cc1 | x | -1 | 5 | x | x | x
O=C(NNC(=O)c1ccc(NC(=O)c2ccccc2)cc1)c1ccc(F)cc1 | 30 | 11 | -7 | -12 | 6 | 0
C[C@H](CO)N1C[C@H](C)[C@H](CN(C)C)Oc2ccc(NC(=O)Nc3cccc4ccccc34)cc2C1=O | x | 4 | x | x | x | x
CC(=O)CSc1ncnc2nc[nH]c12 | 21 | x | 6 | -2 | 15 | -8
Cc1noc(C)c1S(=O)(=O)Nc1ccc2c(c1)CC(=O)N([C@@H](C)CO)C[C@H](C)[C@H](CN(C)S(C)(=O)=O)O2 | x | 10 | x | x | x | x
OC[C@@H]1[C@H](c2ccc(-c3cccnc3)cc2)[C@@H]2CN(CC3CCOCC3)CCCCN12 | x | 1 | x | x | x | x
COc1cccc(-c2nc(N3CCC(C)CC3)c3ccccc3n2)c1O | 24 | x | 10 | -3 | -11 | 12
Cc1ccccc1NC(=O)Cc1nc(COC(=O)CCC(=O)c2ccccc2)cs1 | 16 | -3 | 10 | x | 1 | -1
O=C(C[n+]1ccccc1)NNc1ccccc1 | 1 | -6 | 21 | 114* | -1 | -3
CO[C@@H]1CC[C@@H]2CCOc3ccc(C#N)cc3C(=O)N(C)CCCC(=O)N(C)C[C@@H]1O2 | x | -13 | x | x | x | x
C[C@@H]1CCCCO[C@@H](CN(C)S(C)(=O)=O)[C@H](C)CN([C@H](C)CO)C(=O)c2cc(NS(C)(=O)=O)ccc2O1 | x | -7 | x | x | x | x
O=Nc1c(O)c2ccccc2c2ccccc12 | x | 20 | 79 | 122* | 12 | 109*
CCOc1ccc(S(=O)(=O)N2CCN=C2c2ccccc2)cc1 | 46 | x | -15 | 117* | 0 | 5
CC1CCCN(c2ccc(C(=O)Nc3ccc4c(c3)OCO4)cc2[N+](=O)[O-])C1 (stereo not drawn) | 34 | -14 | -16 | 102* | -3 | 6
SMILES | Mdm2 MdmX PPI | PAX8 inh HTS | Shn3 inh set2 | CSC inhib | Gli-Sufu block | Beta apoptosis
O=C(NC1CCCCC1)N1CC(=O)N2[C@H](CO)[C@H](c3ccc(/C=C/c4ccccc4)cc3)[C@@H]2C1 | x | 1 | x | x | x | x
Oc1ccccc1/C=N/Nc1ncc(Br)cn1 | x | -49 | 72 | 8 | 18 | 87*
CN1c2ccc(C3=CCCCC3)cc2[C@H]2[C@H](CCN2C(=O)NC2CCCCC2)[C@@H]1CO | x | 77* | x | x | x | x
Cc1cc(C)nc(SCC(=O)NC2=NN=C(c3ccc(Br)cc3)CS2)n1 | 17 | x | -19 | -3 | 1 | 113*
C[C@H]1CN([C@@H](C)CO)C(=O)Cc2cc(NS(C)(=O)=O)ccc2O[C@@H]1CN(C)C(=O)NC1CCCCC1 | x | -3 | x | x | x | x
N#Cc1ccc(C(=O)Nc2cc(S(=O)(=O)Nc3ccc(Cl)cc3)ccc2N2CCCCC2)cc1 | -3 | 5 | 63 | 35 | 41 | 12
O=C(Nc1ccc(N2CCOCC2)c(Cl)c1)c1ccc([N+](=O)[O-])o1 | x | 71* | 81 | x | 35 | x
CCCNC(=O)C[C@@H]1CC[C@@H]2[C@H](COC[C@@H](O)CN2Cc2cccc(F)c2)O1 | x | -4 | x | x | x | x
C=C1C(=O)O[C@H]2[C@@H]1CC/C(CO)=C\CC[C@@]1(C)O[C@@H]21 | x | 83* | x | x | x | x
CC(=O)N1CCN(C(=O)c2cc(C)nc3ccccc23)CC1 | 23 | 5 | 8 | -12 | -31 | 0
S=c1sc2c(Cl)ncnc2n1-c1ccccc1 | x | 93* | -7 | x | 6 | x
O=[N+]([O-])c1cccc2cnccc12 | x | 6 | 26 | x | -6 | x
O=C1NC(Cc2ccccc2)c2nc3cc(F)ccc3c(=O)n2-c2cc3ccccc3cc21 (stereo not drawn) | x | 62* | -5 | x | x | x
Cc1ncc(CO)c2c1Oc1nc(-c3ccccc3)nc(SCC(=O)N3CCOCC3)c1C2 | 28 | 24 | -6 | -14 | -8 | 1
O=C(Nc1ccc(F)cc1)N1CCCCN2[C@@H](CO)[C@@H](c3ccc(-c4cccc(F)c4)cc3)[C@@H]2C1 | x | 106* | x | x | x | x
C[C@@H]1CN([C@@H](C)CO)C(=O)c2cc(NS(=O)(=O)c3ccc(F)cc3)ccc2O[C@@H]1CN(C)C(=O)Nc1ccc(C(F)(F)F)cc1 | x | 71* | x | x | x | x
O=C(N/N=C/c1ccc([N+](=O)[O-])o1)c1ccc(O)cc1 | x | 19 | 29 | -18 | 15 | 100*
COc1ccc(-c2cnc3c(NC=O)cc(-c4ccccc4OC)cn23)cc1OC | x | 100* | 14 | x | x | x
CC(CCc1ccccc1)NC(=O)c1ccc(C(=O)NC(C)CCc2ccccc2)cc1 (stereo not drawn) | 44 | 81* | 53 | 10 | 8 | -1
C[C@H]1CN([C@@H](C)CO)C(=O)CCCn2nncc2CO[C@@H]1CN(C)C(=O)Nc1ccc(-c2cccs2)cc1 | x | 76* | x | x | x | x
Cc1cc(C)nc(NC(=O)/C=C/c2ccc3c(c2)OCO3)c1 | -60 | -152 | -57 | 85* | -86 | 10
Cc1ccc(NC2=NCC(Cc3ccc(Br)cc3)S2)cc1 (stereo not drawn) | 19 | -12 | 28 | 89* | 12 | 34
